Test results as given in PubChem BioAssay (EPA / NIEHS).
Active and inactive are the calls of the source. Rule for the calls: active = hit-call score of the fitted dose curve at least 0.9, where 1 is the maximum; inactive = score below 0.9.

read-out: Vascular endothelial growth factor receptor 2 (Homo sapiens) (UniProt P35968); assay: BSK_4H_VEGFRII: BioMAP Diversity Plus: 4H Assay for Vascular endothelial growth factor receptor 2 (VEGFR2) Biomarker Activity (AID 2283031); conditions: primary human endothelial cells (HUVEC); actives raise or lower the signal
Description: BSK_4H is a cell-based, multiplexed-readout assay that uses umbilical vein endothelium, a human vascular primary cell, with measurements taken at 24 hours after chemical dosing in a 96-well plate.BSK_4H_VEGFRII is an assay component measured in the BSK_4H assay. It measures VEGFRII antibody related to regulation of gene expression using ELISA technology.Data from the assay component BSK_4H_VEGFRII was analyzed into 1 assay endpoint. This assay endpoint, BSK_4H_VEGFRII, was analyzed with bidirectional fitting relative to DMSO as the negative control and baseline of activity. Using a type of binding reporter, gain or loss-of-signal activity can be used to understand changes in the signaling as they relate to the gene KDR. Furthermore, this assay endpoint can be referred to as a primary readout, because this assay has produced multiple assay endpoints where this one serves a signaling function. To generalize the intended target to other relatable targets, this assay endpoint is annotated to the kinase intended target family, where the subfamily is receptor tyrosine kinase.
The levels of cell surface (or secreted, indicated by the prefix "s") biomarker endpoints were measured by ELISA. Overt cytotoxicity to cells in confluent adherent cultures (all systems other than the BT system) was assessed by measuring total protein levels using sulforhodamine B (SRB) staining in parallel cultures at the time of biomarker measurements, indicated as SRB endpoints. For proliferation assays for adherent cell types, individual cell types are cultured at sub-confluence and relative cell numbers quantified by SRB staining at time points optimized for each system (48 h: 3C and CASM3C systems; 72 h: BT and HDF3CGF systems; 96 h: SAg system). SRB was performed by staining cells with 0.1% SRB after fixation with 10% TCA and reading wells at 560 nm.Viability and proliferation of PBMC (T cells) was quantified by Alamar Blue reduction for the SAg and BT systems. For PBMC viability (referred to as PBMC Cytotoxicity within the assay endpoint names), cells were plated (75,000/well in a 96-well plate) and then chemical samples added for 1 h before addition of activators, SEB and TSST-1 (20 ng/mL final concentration each). Cells were incubated for 90 h. Then, Alamar Blue (20 uL/well) (Invitrogen, Cat DAL1100) was added for 6 h, and the plates were read with a fluorescence microplate reader at 546/580 nm (excitation/emission). For PBMC proliferation, cells were plated and activated as above but incubated for only 16 h prior to addition of Alamar Blue. Plates were read after 6 h.

Q: Which outcome does the source give for `CC(C)c1cccc(C(C)C)c1NC(=O)NS(=O)(=O)c1cc(C(C)(C)O)co1` here?
A: inactive

Q: With `O=C(O)CN(CC(=O)O)CC(=O)O` as the compound, how does the outcome read?
A: inactive

Q: For `CC(=O)O`, which outcome is on record?
A: inactive

Q: How did the outcome turn out when `CC(=O)S[C@H](C(=O)N[C@H]1Cc2ccccc2[C@H]2CCC[C@@H](C(=O)O)N2C1=O)C(C)C` was run?
A: inactive

Q: How did the outcome turn out when `COC(=O)CCCC(=O)OC` was run?
A: inactive

Q: `O=NO` was tested. Which outcome did it give?
A: inactive

Q: How did the outcome turn out when `CC(=O)O[C@]1(C(C)=O)CC[C@H]2[C@@H]3C=C(Cl)C4=CC(=O)[C@@H]5C[C@@H]5[C@]4(C)[C@H]3CC[C@@]21C` was run?
A: inactive

Q: Which outcome does the source give for `Cc1cc(SC2=C(O)C[C@@](CCc3ccc(N)cc3)(C(C)C)OC2=O)c(C(C)(C)C)cc1CO` here?
A: inactive

Q: For `COc1ccc(C(=O)Nc2nc3ccccc3c(NCc3ccccc3)c2C#N)cc1`, which outcome is on record?
A: inactive

Q: `Cc1occc(=O)c1O` was tested. Which outcome did it give?
A: inactive

Q: How did the outcome turn out when `Cc1c(C)c2c(c(C)c1O)CCC(C)(COc1ccc(CC3SC(=O)NC3=O)cc1)O2` (stereo not given) was run?
A: inactive

Q: `CCCCC(CC)COC(=O)CCCCCCCC(=O)OCC(CC)CCCC` (stereo not given) was tested. Which outcome did it give?
A: inactive

Q: `COC(=O)CCC(=O)OC` was tested. Which outcome did it give?
A: inactive

Q: With `C/C=C/c1ccc(OC)cc1` as the compound, how does the outcome read?
A: inactive

Q: How did the outcome turn out when `O=C1c2c(O)cccc2Cc2cccc(O)c21` was run?
A: inactive

Q: For `O=C(O)c1cccnc1`, which outcome is on record?
A: inactive

Q: Which outcome does the source give for `CCN(CC)CCOc1ccc(C(=C(Cl)c2ccccc2)c2ccccc2)cc1` here?
A: inactive

Q: `CCCCC(CC)COP(=O)(OCC(CC)CCCC)OCC(CC)CCCC` (stereo not given) was tested. Which AC50 did it give?
A: 20 µM (active)

Q: For `Cc1cn([C@H]2C=C[C@@H](CO)O2)c(=O)[nH]c1=O`, which outcome is on record?
A: inactive

Q: With `CN(C)CCCN1c2ccccc2Sc2ccc(Cl)cc21` as the compound, how does the outcome read?
A: inactive

Q: Which outcome does the source give for `Cc1ccc(-c2cc(C(F)(F)F)nn2-c2ccc(S(N)(=O)=O)cc2)cc1` here?
A: inactive

Q: Which outcome does the source give for `NC1CCCCC1` here?
A: inactive

Q: Which outcome does the source give for `Nc1nc(=S)c2[nH]cnc2[nH]1` here?
A: inactive

Q: `O=Cc1ccccc1C=O` was tested. Which outcome did it give?
A: inactive

Q: For `CC(=O)OCC(COC(C)=O)OC(C)=O`, which outcome is on record?
A: inactive

Q: `Cc1cc(Cc2ccc(N)c(C)c2)ccc1N` was tested. Which outcome did it give?
A: inactive

Q: How did the outcome turn out when `CC(=O)[C@@]1(O)CC[C@H]2[C@@H]3CCC4=CC(=O)CC[C@]4(C)[C@H]3CC[C@@]21C` was run?
A: inactive

Q: How did the outcome turn out when `NCCOCCOCCN` was run?
A: inactive

Q: How did the outcome turn out when `N[C@@H](Cc1c[nH]c2ccccc12)C(=O)O` was run?
A: inactive

Q: With `C=CCc1ccc(OC)c(OC)c1` as the compound, how does the outcome read?
A: inactive

Q: Which outcome does the source give for `CC(N)=O` here?
A: inactive

Q: With `NC(=Nc1ccccc1)Nc1ccccc1` as the compound, how does the outcome read?
A: inactive

Q: How did the outcome turn out when `CCCCCCCC(=O)OC` was run?
A: inactive

Q: How did the outcome turn out when `CSc1ccc(Oc2ccc(S(N)(=O)=O)cc2CN(C)C)cc1C` was run?
A: inactive

Q: With `O=C(O)c1[nH]n(-c2ccc(S(=O)(=O)O)cc2)c(=O)c1N=Nc1ccc(S(=O)(=O)O)cc1` as the compound, how does the outcome read?
A: inactive

Q: How did the outcome turn out when `O=C(NS(=O)(=O)/C=C/c1cccs1)c1ccc(F)cc1Br` was run?
A: inactive

Q: With `CCC(C)N(C)C(=O)c1cc2ccccc2c(-c2ccccc2Cl)n1` (stereo not given) as the compound, how does the outcome read?
A: inactive

Q: Which outcome does the source give for `CC(COCC(C)OC(=O)c1ccccc1)OC(=O)c1ccccc1` (stereo not given) here?
A: inactive

Q: For `CC(C)NCC(O)c1ccc(O)c(O)c1` (stereo not given), which outcome is on record?
A: inactive

Q: How did the outcome turn out when `CCCCCCC(C=O)=Cc1ccccc1` was run?
A: inactive
